Laboratory results taken from the supplement of paper PMC11417369.
The full ranking holds about 25,000 sequences; the median of “ln(normalized median fluorescence intensity)” is about 7.1, and the highest 2% start at about 10. This is one part of a sample in which the highest values are shown more often than they occur.

System: PfSIP2 AP2 domain 1 (GST-tagged)
Experiment: gcPBM binding intensity (ln(normalized median fluorescence intensity)); higher = stronger DNA binding
How it was run: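 For binding intensity, the highest Masliner-normalised natural-log median intensity across replicate spots of either probe orientation was taken. Protein bound to the array was stained with Alexa488 anti-GST antibody and scanned at 488 nm. The protein, GST-tagged P. falciparum DNA-binding domains from E. coli at about 25 μg on average, had been applied for 1 h to an Agilent 4 × 180k array of primer-extended double-stranded 36-bp intergenic genomic probes and negative controls.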

| Sequence | gcPBM binding intensity (ln) |
| --- | --- |
| AAATATAAAGTGCACACACACAAAAAAAGAAAAAAA [CACACA_site6452] | 11.2 |
| TTTTTGTTCTATATGGTGCATGTTTATATTCGTATT | 10.3 |
| TTTTTGTTATTATGTGTGCACATATATATATATATA | 9.79 |
| TATGTTTTATATAAGATGCACTTTTGTTATGCTTCA | 8.55 |
| CAATATATTATATGGGTGCAAACCACATATAAATAA | 10.9 |
| AAATATTTGTGTGGTTGTACTATAATGATAAAAATA [XGTACX_site7703] | 7.27 |
| CAAATAATATTATGAAGTACTTCAAATTTTGAAAGA [XGTACX_site2530] | 6.98 |
| GAAAATTTAAAAAGAGTGCATTATATGTTTGAATAT [GTGCAC_site9564] | 9.18 |
| TTCTAATATTTACATAATATATAGAAATATAAAGGT [XGTACX_negctrl_site504] | 7.4 |
| TAAAATATTATCTACGCACACATTAAAATAAAAAAA [CACACA_site3709] | 7.17 |
| AAAAAAAAGTTGTAAGTGCATGTATATAATAATATT | 8.08 |
| ATATATATATAAAGTTGTACATTTTTTATTTTTTCA [XGTACX_site7847] | 9.04 |
| GCATATTTTATAATTTTACACACCATATAAAATAAT [CACACA_site8904] | 7.2 |
| TTTATAATTTATATCACACACATATATATATAGTAA [CACACA_site8] | 7.05 |
| TATAAACGCACCTACACACACAACGTAAATGCATTG [CACACA_site7120] | 10.6 |
| TATGTATTTTTATGCACACATGCGTGGCTTATATAA [CACACA_site387] | 7.39 |
| TTTTTATTACATAATTAAAAAAAATAATAAAATAAA [XGTACX_negctrl_site249] | 6.8 |
| TTTTTTTAAATATACACACACATTTATACAGATATA [CACACA_site5811] | 7.12 |
| TATATATTATAAAATTGTACATATATTAAATTTTTT [XGTACX_site5852] | 6.93 |
| TATATATATATATGTGCACACATAAAGATATTATTT [CACACA_site3734] | 9.38 |

| Sequence | gcPBM binding intensity (ln) |
| --- | --- |
| TATTATTTTTCATATGCATGCAAAAATAAAAAAATA [TGCATGCA_site350] | 7.05 |
| TTTTTTTTTATAAGGTGTACGTAAAATGTGTAGGTC [XGTACX_site3585] | 8.36 |
| TATAATATTTGGTGCACACAAATTAACAACTGTTTA [CACACA_site3742] | 11.7 |
| CATTTTTTGCTTTCAACACACATACAATATATATAA [CACACA_site6127] | 7.26 |
| TATGTGCACCCATGTACATGCGGACATATGTTATAT [TGCATGCA_site383] | 12 |
| AAAATAAAAAAAATAAATAAAAAAAATAATAATAAA [CACACA_negctrl_site563] | 6.55 |
| CATTTTGTAAGATATGCACACATGGATCATATTTTA [CACACA_site423] | 6.94 |
| AGCATTTTTCATTTTGCACACATGTTTTATGTGTAT [CACACA_site3454] | 7.11 |
| TAAATATATAAATACACACAAACATACATATATATA [CACACA_site4050] | 7.55 |
| ATAATTCCATAAAATAGACACACGAATGTATAATAT [CACACA_site477] | 7 |
| TATAACTTTTTTATTACACACCTATGCAATATTATA [CACACA_site6570] | 7 |
| TGTGCATAATTTTGTGCACACCACGCTAATAATTTT [CACACA_site2915] | 10.9 |
| AATAAATAAATAAATAAATATATATATATATATATA [GTGCAC_negctrl_site224] | 9.48 |
| AAACCCTATTCAATGCAATAATTTTATAATTTTTTT [TGCATGCA_negctrl_site434] | 6.91 |
| TTTGCACCGTTTAAGTGTACAGAATTATGACATATA [XGTACX_site6735] | 11.2 |
| ATTCTAAATATCAGTGCACACATTTCTACGCAAAGT [CACACA_site474] | 9.9 |
| TATAATGCTCTTCTTTGTACATATTATGATTATATT [XGTACX_site2332] | 7.15 |
| ATACGAAAAAATAGACGTACTATGAAATAATAATTT [XGTACX_site8387] | 6.87 |
| TTTTTTATTTTGTGCACACACATAAAAATATAAATA [CACACA_site6497] | 9.8 |
| CAAATATGTCTTATTCGTACACATATATATATATAT [XGTACX_site8817] | 9.64 |

| Sequence | gcPBM binding intensity (ln) |
| --- | --- |
| AACAAGTTGCATGGTGCACACATGTATTTATATCTA [CACACA_site5414] | 11.8 |
| TACATAAACTTTATAACACACACTTATATATATATA [CACACA_site1106] | 9.34 |
| TGTATAATATTTGGTGCACACAAATTAACAACTGTT [CACACA_site9245] | 11.4 |
| TCCTTTTTGAAATGTTGTACTTTTTTTATCTTTCAT [XGTACX_site953] | 7.12 |
| TTTAACTTTTATATAACACACATATTGTAATTATGT [CACACA_site6486] | 7.05 |
| GCATGTATAATGGTAGTGCATATAATAATATAATAA [GTGCAC_site9548] | 9.06 |
| TGAATTATAAATTATAGTACTTTATAATATGAACAT [XGTACX_site2317] | 6.81 |
| GAAATTATGTAAAAAAGTACTAACATACATATATAT [XGTACX_site1794] | 7.18 |
| CCGTATATTTTATATAGTACTCATCATATATTTTTA [XGTACX_site5560] | 6.96 |
| AAGGAAAACAATAGGTGTACCAAACGTCCTAGGAAC [XGTACX_site5732] | 6.7 |
| TATTGTTCTTATTTAGTGCATATATAATATAATATA [GTGCAC_site9827] | 9.38 |
| TTTTTTTTTAAGCAAAGGAAATCAAAATAAAAATAT [CACACA_negctrl_site719] | 7.08 |
| GCTATTTATTTATATTGTACTTTTTTTTTTTTTTTT [XGTACX_site3624] | 7.67 |
| ATATGTAAAATATGGTGTACAATCAAATAAAAAAAA [XGTACX_site6270] | 7.16 |
| TTTATTTTAAAATATAGTACGCAAATAAAAATAAAT [XGTACX_site7783] | 7.33 |
| TAATGGATTATACGTGCACACATATATACAAATAAA [CACACA_site8116] | 10.5 |
| TTATTTTTAATATCGGTGCAACAAAAAGGAAAAGAT [GTGCAC_site9482] | 9.64 |
| ATAATTTCAATATTTAATATCATATATATATATTTT [GTGCAC_negctrl_site713] | 6.94 |
